Experimental findings from PubChem BioAssay (NCATS) are described below.

Experiment [1] concerns the target N-terminal Xaa-Pro-Lys N-methyltransferase 1 (Homo sapiens) (UniProt Q9BV86). Kind of experiment: qHTS Assay for Inhibitors of N-terminal methyltransferase 1 (NTMT1): LOPAC validation of the NTMT1 SAHH-coupled ThioGlo3 Assay (AID 1347143).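 Note: SAH from peptide methylation measured as thiol fluorescence via SAHH coupling and ThioGlo3; nearly all actives have a fitted effect of over 70% in size.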 Note: potency is the fitted concentration of half-maximal effect. Put shortly:
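Steps: dispense 125nM NTMT1; pin-transfer test compounds at several concentrations, with 1uM RCC1-6 peptide as control; incubate 1 min; start with reagent holding 100uM SAM, 10uM SAHH, 15uM ThioGlo3; read at 0 and 30 min.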
(In qHTS, concentration-response curves come from the screen itself.)

Experiment [2] concerns Zika virus NS2B-NS3 protease (unlinked). As to the kind of experiment: Optimization of GU AMC qHTS for Zika virus inhibitors: Unlinked NS2B-NS3 protease assay (AID 1347151). Note: nearly all actives have a fitted effect of over 80% in size. Note: potency is the fitted concentration of half-maximal effect. Put shortly: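 Noncovalent complex of NS2B hydrophilic domain and NS3 protease domain, 25 nM final, in 10 mM Tris-HCl pH 8.0, 0.01% Tween 20. AMC fluorescence change over 15 min at room temperature was fitted to a 4-parameter Hill equation.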

Experiment [3] deals with Zika virus NS2B-NS3 protease. As to the kind of experiment: Primary screen GU AMC qHTS for Zika virus inhibitors (AID 1347154). Note: nearly all actives have a fitted effect of over 70% in size. The gist of the method: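 Unlinked Zika NS2B hydrophilic domain–NS3 protease complex at 25 nM in 10 mM Tris-HCl pH 8.0, 0.01% Tween 20, with an AMC peptide substrate. Fluorescence change (340/450 nm) over 15 min at room temperature, normalized to controls, fitted to 4-parameter Hill.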

Experiment [4] deals with Lysine-specific demethylase 5B (Homo sapiens) (UniProt Q9UGL1). Kind of experiment: Optimization screen for KDM5B Histone Demethylases FDH coupled qHTS against the LOPAC library (AID 1347166). Put shortly:
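KDM5BDeltaAP (200nM final) in 50mM HEPES pH 7.5, 0.01% Tween-20 was preincubated with compound for 10 min at room temperature. A substrate mix of 12.5uM H3K4Me3, 25uM a-ketoglutarate, ascorbate, Fe2+, NAD+ and formaldehyde dehydrogenase was then added. NADH fluorescence (340/450 nm) was read initially and after 30 min.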

The subject of experiment [5] is Zika virus NS2B-NS3 protease (unlinked complex). Kind of experiment: Primary screen GU Rhodamine qHTS for Zika virus inhibitors: Unlinked NS2B-NS3 protease assay (AID 1347159). Note: nearly all actives have a fitted effect of over 60% in size. The gist of the method: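 In dose–response format, inhibition of unlinked protease (25 nM) was measured with 1.5 microM bis-peptide Rhodamine110 substrate. Aprotinin served as the intraplate control.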

The test system of experiment [6] is Zika virus NS2B-NS3 protease (linked construct). Kind of experiment: Primary screen NINDS Rhodamine qHTS for Zika virus inhibitors (AID 1347160). Note: nearly all actives have a fitted effect of over 55% in size. Put shortly: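 Each compound, titrated, sat 15 min with 25 nM linked protease before 1.5 microM Rhodamine110 substrate went in. Fluorescence gain over the next 15 min, in pH 8.0 Tris with Tween 20, gave Hill-fitted curves.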

Experiment [7] deals with Zika virus NS2B-NS3 protease (unlinked complex). As to the kind of experiment: Confirmatory screen GU AMC qHTS for Zika virus inhibitors (AID 1347153). Note: nearly all actives have a fitted effect of over 70% in size. The gist of the method: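 Unlinked NS2B-NS3 complex (25 nM) in 10 mM Tris-HCl pH 8.0, 0.01% Tween 20 preincubated 15 min with compound, then 10 microM Bz-Nle-KRR-AMC (Km 18.3 µM). Fluorescence change over 15 min, normalized, Hill-fitted.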

Experiment [8] can be described thus: Confirmatory screen NINDS Rhodamine qHTS for Zika virus inhibitors (AID 1347161). Note: potency is the fitted concentration of half-maximal effect; nearly all actives have a fitted effect of over 60% in size. The gist of the method: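 Aprotinin served as in-plate control. Conditions: 25 nM linked NS2B-NS3, pH 8.0 Tris buffer, titrated compounds, 15 min preincubation and 15 min reaction with 1.5 microM Rhod110 substrate at room temperature.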
Experiment [9] has as its system Zika virus NS2B-NS3 protease (linked). Kind of experiment: 384 well plate NINDS AMC confirmatory qHTS for Zika virus inhibitors (AID 1347163). Note: potency is the fitted concentration of half-maximal effect; nearly all actives have a fitted effect of over 50% in size. To be noted: Recombinant NS2B-NS3 protease, Ac-VKTGKR-AMC fluorescence. Put shortly:
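Fluorescence at 355/460 nm was read after 25 minutes of cleavage of 30 microM Ac-VKTGKR-AMC at room temperature, in the dark. Before substrate addition, compounds (up to 1 mM final) sat ~15 minutes with 5, 30 or 60 nM linked protease. Signals were normalized to no-enzyme and no-inhibitor wells.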

Experiment [10] deals with Zika virus NS2B-NS3 protease (linked construct). As to the kind of experiment: 384 well plate NINDS Rhodamine confirmatory qHTS for Zika virus inhibitors (AID 1347164).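 Note: fluorescence from protease cleavage of Ac-LKRR-rhodamine 110 substrate; potency is the fitted concentration of half-maximal effect; nearly all actives have a fitted effect of over 65% in size.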 Put shortly: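 Linked protease at a final 5 nM, 30 nM or 60 nM was preincubated ~15 min with compounds, then given 10 microM Ac-LKRR-Rhodamine 110. Fluorescence (ex 485/em 538 nm) after 25 min in the dark at room temperature.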

The nature of experiment [11]: HepG2 cells viability qHTS for Zika virus inhibitors (AID 1347168). The gist of the method: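 qHTS titration; 24-48 h compound exposure, 37 degrees C/5% CO2; DMEM, 4% FBS; CellTiter Glo ATP luminescence.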
Experiment [12] in a line: Tertiary RLuc qRT-PCR qHTS assay for Zika virus inhibitors (AID 1347169). Note: top concentration of the series differs between compounds; nearly all actives have a fitted effect of over 55% in size. Put shortly: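 Vero cells (1,000 per well) plated overnight at 37 degrees C, treated with compound in DMSO, then infected with recombinant ZIKV-RLuc (Cambodian) at MOI 1-2 for 48-72 hrs. Live-cell Renilla luciferase substrate added; luminescence read after 1-1.5 hrs.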
For orientation: In qPCR the cycle at which signal appears reflects the starting amount.

Inconclusive results are not listed. Calls of active or inactive are those of the source. Calls come from the whole dose curve; as a rule, active = well fitted curve in the direction sought with a large enough effect; inconclusive = small, poorly fitted or top-dose-only effect, or another doubt; inactive = no such curve, though single readings can be large; an effect the other way counts as inactive or inconclusive.

Sequence of N-terminal Xaa-Pro-Lys N-methyltransferase 1 (Homo sapiens) (Q9BV86 whole entry, looked up): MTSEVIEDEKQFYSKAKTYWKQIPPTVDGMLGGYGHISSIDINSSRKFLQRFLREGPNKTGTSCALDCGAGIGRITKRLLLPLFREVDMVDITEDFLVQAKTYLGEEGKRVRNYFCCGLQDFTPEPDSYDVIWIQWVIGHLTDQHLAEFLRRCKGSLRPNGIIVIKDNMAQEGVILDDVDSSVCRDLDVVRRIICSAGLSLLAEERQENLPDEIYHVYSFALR
Sequence of Lysine-specific demethylase 5B (Homo sapiens) (Q9UGL1 whole entry, looked up): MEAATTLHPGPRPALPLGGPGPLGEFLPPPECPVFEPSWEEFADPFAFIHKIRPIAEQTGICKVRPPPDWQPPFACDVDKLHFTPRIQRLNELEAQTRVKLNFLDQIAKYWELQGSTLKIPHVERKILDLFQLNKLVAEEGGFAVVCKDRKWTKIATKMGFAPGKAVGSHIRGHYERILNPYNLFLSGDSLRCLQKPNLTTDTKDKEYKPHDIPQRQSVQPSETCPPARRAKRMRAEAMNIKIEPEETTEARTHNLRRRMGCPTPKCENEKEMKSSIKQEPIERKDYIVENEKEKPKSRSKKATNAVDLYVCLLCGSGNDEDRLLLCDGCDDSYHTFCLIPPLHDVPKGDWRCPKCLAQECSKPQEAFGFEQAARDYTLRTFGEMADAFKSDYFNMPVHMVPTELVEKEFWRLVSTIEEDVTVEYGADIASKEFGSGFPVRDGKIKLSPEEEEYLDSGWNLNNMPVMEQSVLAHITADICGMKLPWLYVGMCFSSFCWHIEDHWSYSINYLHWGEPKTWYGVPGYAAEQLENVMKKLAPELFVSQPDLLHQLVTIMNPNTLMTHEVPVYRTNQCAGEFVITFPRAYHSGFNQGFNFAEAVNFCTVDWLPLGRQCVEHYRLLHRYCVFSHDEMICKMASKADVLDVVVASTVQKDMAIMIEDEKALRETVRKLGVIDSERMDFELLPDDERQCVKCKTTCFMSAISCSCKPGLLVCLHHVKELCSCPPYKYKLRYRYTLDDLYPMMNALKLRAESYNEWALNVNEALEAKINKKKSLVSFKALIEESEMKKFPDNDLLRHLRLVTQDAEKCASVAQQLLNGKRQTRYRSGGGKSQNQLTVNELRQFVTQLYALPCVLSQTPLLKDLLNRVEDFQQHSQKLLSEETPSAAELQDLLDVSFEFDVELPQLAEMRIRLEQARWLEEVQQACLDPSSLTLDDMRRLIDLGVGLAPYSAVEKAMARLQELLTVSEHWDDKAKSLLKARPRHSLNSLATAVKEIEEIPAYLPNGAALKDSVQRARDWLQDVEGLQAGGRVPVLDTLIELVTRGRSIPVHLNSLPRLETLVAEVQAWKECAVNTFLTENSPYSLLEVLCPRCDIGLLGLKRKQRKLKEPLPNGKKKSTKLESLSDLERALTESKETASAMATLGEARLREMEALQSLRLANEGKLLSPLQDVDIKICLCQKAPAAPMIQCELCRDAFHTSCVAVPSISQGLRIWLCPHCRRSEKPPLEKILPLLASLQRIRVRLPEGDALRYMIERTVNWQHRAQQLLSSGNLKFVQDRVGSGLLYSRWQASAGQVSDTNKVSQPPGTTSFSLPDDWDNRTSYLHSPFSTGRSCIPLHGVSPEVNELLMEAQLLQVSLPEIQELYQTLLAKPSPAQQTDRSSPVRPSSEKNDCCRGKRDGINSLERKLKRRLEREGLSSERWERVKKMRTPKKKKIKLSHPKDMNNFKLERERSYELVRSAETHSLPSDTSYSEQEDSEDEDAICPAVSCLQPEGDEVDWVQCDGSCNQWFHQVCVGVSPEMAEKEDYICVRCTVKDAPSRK

For the compound `O=S(=O)(c1cccc2c(I)cccc12)N1CCCNCC1`, in experiment [1], the Potency was 39.8 µM (active). The Potency result in experiment [2] and in experiment [3] was “inactive” each time. Besides, in [4], the compound was called inactive.

Regarding `NS(=O)(=O)C#Cc1ccccc1`, the Potency result in experiment [1], in experiment [2] and in experiment [3] was “inactive” each time. Also, in [4], the outcome was inactive.

Take `CN(CCCOc1ccc(Cc2ccccc2)cc1)CCC(=O)O`: the Potency entry in [1], in [2], in [5] and in [6] was “inactive” in each case.

With `O=C(Nc1ccncc1)c1cc([N+](=O)[O-])ccc1Cl`, the Potency entry in experiment [1], in experiment [2] and in experiment [3] was “inactive” throughout.

In the case of `COc1cc(SC)ccc1C(=O)N1CCC(Cc2ccccc2)CC1`, the Potency entry in experiment [1], in experiment [2] and in experiment [3] was “inactive” each time. Moreover, the call in experiment [4] was inactive.

Regarding `CCCCCCCCCCCCCCCC(=O)OC(CC(=O)O)C[N+](C)(C)C` (centres undefined), the Potency result in experiment [1], in experiment [2] and in [3] was “inactive” in each case. Also, in experiment [4], the call was inactive.

Regarding `COc1ccccc1CNCCCCCCNCCCCCCCCNCCCCCCNCc1ccccc1OC`, the Potency in experiment [1] was 35.5 µM (active). In addition, the Potency result in experiment [2] and in [3] was “inactive” throughout. In experiment [4], the outcome was inactive.

Regarding `N[C@H](CCCP(=O)(O)O)C(=O)O`, the Potency entry in experiment [1], in [2] and in experiment [3] was “inactive” in each case.

As for `CC(C)NC[C@H](O)COc1cccc2[nH]ccc12`, the Potency entry in [1], in experiment [2] and in experiment [3] was “inactive” each time. The compound was called inactive in experiment [4].

Consider `CNCC[C@H](Oc1ccc(C(F)(F)F)cc1)c1ccccc1`, for which the Potency result in experiment [1], in [2] and in experiment [3] was “inactive” each time. Also, in experiment [4], the result was inactive.

As for `O=C(O)c1cc(=O)c2c(Cl)cc(Cl)cc2[nH]1`, the Potency result in experiment [1], in [2] and in [3] was “inactive” each time. For the same compound, the call in experiment [4] was inactive.

As for `O=C(Nc1ccccc1)c1cc([N+](=O)[O-])ccc1Cl`, the Potency entry in experiment [1], in experiment [2] and in [3] was “inactive” throughout. For the same compound, the compound was classed as inactive in experiment [4].

`CN1[C@@H](CC(=O)c2ccccc2)CCC[C@H]1C[C@H](O)c1ccccc1`: the Potency result in experiment [1], in experiment [2] and in experiment [3] was “inactive” in each case. For the same compound, in experiment [4], the compound was classed as inactive.

Take `O=C1NC(=O)/C(=C/c2ccc(-c3ccc(F)cc3O)o2)S1`: the Potency in experiment [1] was 44.7 µM (active); in [2], 21.2 µM (active); in experiment [8], 24.8 µM (active); in [9] it was 63.1 µM (active); in experiment [10], 20 µM (active). For the same compound, the call in experiment [7] and in experiment [11] was inactive. For the same compound, the Potency entry in experiment [12] was “inactive”.

As for `O=C(O)CNC(=O)C(CS)Cc1ccccc1` (centres undefined), the Potency entry in experiment [1], in experiment [2] and in [3] was “inactive” throughout. Besides, the result in experiment [4] was inactive.

As to `Cc1ccc(S(=O)(=O)/C=C/C#N)cc1`, the Potency in experiment [1] is 5.62 µM (active). Also, the Potency result in [2] and in [3] was “inactive” each time.

As to `Cc1ccc(O)c(N=Nc2ccccc2)n1`, the Potency in experiment [1] was 50.1 µM (active). The Potency result in experiment [2] and in experiment [3] was “inactive” in each case. Besides, in experiment [4], the outcome was inactive.
